A word on the inhibition: it is the change of the read-out against control, counted positive when it falls.

The structures appear in SMILES notation. Hit rate of the full screen: of about 1,300 compounds, about 40 (3%) were called active. This is one part of a sample in which actives are shown more often than they occur. Cut-off read from the data, not from the text of the source: active = inhibition above about 30%; inactive = the rest.

Chain of fMet-Leu-Phe receptor (Homo sapiens) (P21462 whole entry, looked up): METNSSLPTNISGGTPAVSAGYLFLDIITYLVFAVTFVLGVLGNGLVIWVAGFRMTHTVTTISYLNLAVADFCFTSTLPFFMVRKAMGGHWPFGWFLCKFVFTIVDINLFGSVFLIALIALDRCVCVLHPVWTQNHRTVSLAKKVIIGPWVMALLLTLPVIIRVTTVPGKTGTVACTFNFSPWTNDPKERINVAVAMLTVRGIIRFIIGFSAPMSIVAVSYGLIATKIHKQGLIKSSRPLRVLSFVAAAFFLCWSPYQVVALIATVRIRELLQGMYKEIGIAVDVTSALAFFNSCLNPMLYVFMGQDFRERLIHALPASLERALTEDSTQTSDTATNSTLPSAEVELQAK

The assay concerns the target fMet-Leu-Phe receptor (Homo sapiens) (UniProt P21462). The assay can be described thus: FPR1 fluorescent ligand binding inhibitors, primary screen, cell-based, flow cytometry, SAR analysis (AID 722). As to conditions: FPR-expressing cells, active compounds read high, concentration not given here.
For the compound `CCc1ccc(C(=O)CSc2nc3nc(C)cc(C)c3c(=O)[nH]2)cc1`, the inhibition was 5.9% (inactive).

As to `COc1cc(C)c2c(=O)c(Oc3ccccc3)c(C(F)(F)F)oc2c1`, the inhibition was 4.2% (inactive). The same measure for `COC(=O)c1ccccc1NC(=O)NC1CCCCC1`: -4.1% (inactive); for `COc1cccc(C(=O)/C=C(\Nc2sc3c(c2C#N)CCC3)C(=O)O)c1`: -24.9% (inactive).

As to `COc1ccc(C(=O)Oc2ccc3c(=O)c(-c4ccc(OC)c(OC)c4)c(C(F)(F)F)oc3c2)cc1`, the inhibition was 9.4% (inactive). In the case of `COc1ccc2c(=O)c(-c3ccccc3)c(C(F)(F)F)oc2c1C` it was -2.4% (inactive); in that of `COCCN1C(=O)C(O)=C(C(=O)c2cc3ccccc3o2)C1c1ccc(OCc2ccccc2)c(OC)c1` (stereo unspecified), -2.2% (inactive).

`Cc1oc2cc(OCC(=O)O)ccc2c(=O)c1-c1ccc2c(c1)OCCO2`: the inhibition was 3.2% (inactive). The same measure for `COc1ccc(C2/C(=C(\O)c3ccccc3)C(=O)C(=O)N2CCCn2ccnc2)c(OC)c1` (stereo unspecified): 79.1% (active). The same measure for `COc1ccc(C2C(C(=O)c3cccs3)=C(O)C(=O)N2Cc2cccnc2)cc1` (stereo unspecified): -9.5% (inactive); for `O=C(O)CCCN1C(=O)C(=O)/C(=C(/O)c2ccccc2)C1/C=C/c1ccccc1` (stereo unspecified): 44.6% (active); for `COC(=O)c1ccc(C2C(C(C)=O)=C(O)C(=O)N2c2ccc(OCC(=O)O)cc2)cc1` (stereo unspecified): 2.2% (inactive). As for `C=CCC(CC=C)(NC(=O)c1cccc(C)c1)c1ccccc1`, the inhibition is 0.8% (inactive).

Turning to `COc1ccc(Cl)cc1N1C(=O)CSC1c1ccccc1F` (stereo unspecified), the inhibition is 4.1% (inactive). In the case of `O=C1NC(c2ccc(Br)cc2)/C(=C(\O)c2ccc(Cl)cc2)C1=O` (stereo unspecified), the inhibition is 46.3% (active). The same measure for `CCN1CCC2(CC1)N=C(c1ccccc1)C(=S)N2C(=O)c1ccccc1`: 2.1% (inactive). As for `CCOc1ccccc1C(=O)N(Cc1cccs1)c1ccc(C)cc1`, the inhibition is 5.8% (inactive).

Consider `COc1ccc(OC)c(NC(=O)C(C)n2sc3ccccc3c2=O)c1` (stereo unspecified), for which the inhibition is 2.2% (inactive). As to `Cc1ccc(/C(O)=C2\C(=O)C(=O)NC2c2ccccc2)cc1` (stereo unspecified), the inhibition was 0.5% (inactive). Turning to `CCOC(=O)c1c(NC(=O)c2cc(C)no2)sc(C)c1C`, the inhibition was 2.2% (inactive). On to `O=C1CSC(c2ccc(Br)cc2)N1c1cccc(Cl)c1` (stereo unspecified), for which the inhibition is 2.7% (inactive).

Consider `O=C(c1cccs1)N1c2ncnn2C2(CCCCC2)[C@@H]2CCCC[C@@H]21`, for which the inhibition was 0.9% (inactive). The same measure for `O=C(C1=C(O)C(=O)N(CCCN2CCOCC2)C1c1cccnc1)c1ccco1` (stereo unspecified): -9.2% (inactive). The same measure for `CCCCc1c(O)nc(SCCN(C)C)n(-c2ccccc2)c1=O`: -1% (inactive); for `COCCCN1C(=O)C(=O)/C(=C(/O)c2ccc(C)cc2)C1c1cc(OC)ccc1OC` (stereo unspecified): 0.2% (inactive). In the case of `Cn1c2c(c(=O)n3ncc(C(=O)O)c13)CN(Cc1ccccc1)CC2` it was -6.5% (inactive); in that of `CCOc1ccccc1C(=O)N(Cc1ccco1)Cc1ccco1`, -4.7% (inactive); in that of `O=C1OC(c2ccccc2F)/C(=C(/O)c2ccccc2)C1=O` (stereo unspecified), 2.1% (inactive).

On to `CCCC(=O)N1CCc2cc(OC)c(OC)cc2C1COc1ccc(OC)cc1` (stereo unspecified), for which the inhibition is -2.3% (inactive). For `CC(C)OC(=O)c1nonc1N(C(=O)c1ccccc1)C(=O)c1ccccc1`, the inhibition was -0.6% (inactive). In the case of `COc1ccc(OC)c(C2C(C(=O)/C=C/c3ccccc3)=C(O)C(=O)N2CCCCCC(=O)O)c1` (stereo unspecified) it was -3.9% (inactive).

These data come from PubChem BioAssay AID722 (NMMLSC, 2007).
